Assay outcomes from PubChem BioAssay.
The list is not random: actives were taken first. Their share in the collection is about 4.1%.
PRMT1 inh – PRMT1 methyltransferase inhibitors, primary screen, biochemical, fluorescence polarization; Protein arginine N-methyltransferase 1 (Homo sapiens), Q99873; recombinant PRMT1, activity-based probe fluorescence polarization; inhibition, % at 2.79 µM; actives 1.3% (n = 370,000);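 active = inhibition above about 21% made by adding two undisclosed values, limit read from the data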
MBD2 inh – inhibitors of MBD2 binding to methylated DNA, primary screen, biochemical, TR-FRET, DNA-binding domain, human; MBD2 binding to methylated oligonucleotide; inhibition, % at 4.4 µM; actives 0.31% (n = 370,000); AID 686964, 2013; in the data active = inhibition above about 13%
UHRF1 MBD2 ctr – UHRF1 methylated DNA binding inhibitors, primary screen, counter-screen for MBD2 inhibitor project, biochemical, TR-FRET, human UHRF1, single concentration. E3 ubiquitin-protein ligase UHRF1 (Homo sapiens), Q96T88. UHRF1 binding to methylated oligo. inhibition, % at 4.4 µM. actives 0.75% (n = 370,000); in the data active = inhibition above about 21%;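 note: UHRF1 SRA domain binding a hemimethylated CpG hairpin DNA probe; 0% = median of test compound wells and 100% = reference inhibitor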
LEDGF integ inh – blockers of LEDGF/p75-dependent integrase strand transfer – biochemical, TR-FRET, high throughput, primary screen | TR-FRET IN-LEDGF/p75 DNA integration, Eu/Cy5 | inhibition, % at 3.7 µM | actives 0.64% (n = 370,000);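 active = inhibition above the screen-wide mean plus 3 SD, cut at about 13% in these data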;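 note: signal is the Cy5 over europium emission ratio at 671 and 618 nm; 0% = plate median of compound wells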
ABHD5-PLIN5 inh – ABHD5-PLIN5 interaction inhibitors, primary screen, cell lysate, split luciferase complementation, luminescence. Perilipin-5 (Homo sapiens) + 1-acylglycerol-3-phosphate O-acyltransferase ABHD5 (Homo …. Split G. princeps luciferase complementation, 4 h. inhibition, % at 4 µM. actives 0.78% (n = 360,000);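 active = inhibition above the mean inhibition across every tested compound plus 3 SD, cut at about 22% in these data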;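 note: 0% = DMSO only wells and the 100% control is not disclosed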
Target sequence (Q00G26 whole entry, looked up): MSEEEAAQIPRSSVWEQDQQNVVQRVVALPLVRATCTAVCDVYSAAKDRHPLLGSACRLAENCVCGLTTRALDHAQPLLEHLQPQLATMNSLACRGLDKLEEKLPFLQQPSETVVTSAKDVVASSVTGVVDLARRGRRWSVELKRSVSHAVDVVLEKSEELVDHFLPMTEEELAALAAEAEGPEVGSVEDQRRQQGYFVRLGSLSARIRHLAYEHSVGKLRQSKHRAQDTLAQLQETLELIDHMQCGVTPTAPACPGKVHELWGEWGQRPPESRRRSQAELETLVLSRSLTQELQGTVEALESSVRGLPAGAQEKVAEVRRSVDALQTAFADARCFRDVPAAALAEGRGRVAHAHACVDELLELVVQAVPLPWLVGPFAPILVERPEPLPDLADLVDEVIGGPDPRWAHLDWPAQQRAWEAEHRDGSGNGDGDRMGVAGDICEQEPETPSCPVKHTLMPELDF
Target sequence (Q8WTS1 whole entry, looked up): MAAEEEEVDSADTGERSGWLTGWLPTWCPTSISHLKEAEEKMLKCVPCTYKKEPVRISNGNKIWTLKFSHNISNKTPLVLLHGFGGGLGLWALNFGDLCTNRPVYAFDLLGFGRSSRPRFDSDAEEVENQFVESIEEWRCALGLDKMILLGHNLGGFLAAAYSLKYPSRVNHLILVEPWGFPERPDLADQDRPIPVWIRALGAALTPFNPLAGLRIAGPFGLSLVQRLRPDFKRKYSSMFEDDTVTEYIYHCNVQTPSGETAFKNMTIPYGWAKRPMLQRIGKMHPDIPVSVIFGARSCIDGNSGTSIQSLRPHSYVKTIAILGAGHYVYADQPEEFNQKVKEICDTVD
rCAG binder – binders of r(CAG) RNA repeats, primary screen, biochemical, fluorescence | r(CAG) RNA repeat, TO-PRO-1 dye displacement fluorescence | inhibition, % at 3 µM | actives 1.3% (n = 370,000);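 active = inhibition above the plate cutoff, the mean of all test compounds on that plate plus 3 SD, cut at about 35% in these data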;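 note: 0% = DMSO alone and 100% = 100 µM mitoxantrone as full dye displacement; higher means more dye released from RNA so lower well fluorescence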
PRMT1 confirm – PRMT1 methyltransferase inhibitors, confirmation, biochemical, fluorescence polarization, triplicate | recombinant His-PRMT1, activity-based probe fluorescence polarization | actives 42% (n = 3,300) | inhibition, % at 2.79 µM | shares compounds with PRMT1 inh;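 active = mean inhibition across replicates above the hit cutoff derived for the earlier primary screen, cut at about 22% in these data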
* marks the source's active call; other numbers are inactive results; . = not tested or not shown.

SMILES | PRMT1 inh | MBD2 inh | UHRF1 MBD2 ctr | LEDGF integ inh | ABHD5-PLIN5 inh | rCAG binder | PRMT1 confirm
Cn1c(SCc2c(Cl)cccc2Cl)nnc1-c1ccc2nonc2c1 | 1 | 2 | 2 | -4 | 3 | -3 | .
O=C(CSc1ccc(-c2ccco2)nn1)Nc1ccc(F)cc1F | 34* | -3 | -5 | 4 | 9 | 14 | 3
CCCc1nc2c(sc3nc4c(cc32)COC(C)(C)C4)c(=O)n1Cc1ccco1 | 30* | 1 | 0 | 5 | 17 | 7 | 9
COc1ccc(Nc2c(-c3ccco3)nc3ccc(C)cn23)cc1 | 5 | 3 | -2 | -4 | 1 | -1 | .
Cc1c(C(c2cc(O)ccc2O)c2c(C)n(C)n(-c3ccccc3)c2=O)c(=O)n(-c2ccccc2)n1C | 33* | -5 | -1 | -4 | 1 | 2 | 6
CC(=O)Nc1nc2ncccn2c1-c1ccc(C)cc1 | -2 | -2 | -1 | 4 | . | -1 | .
CN(C)CCNc1ccc2ncn3c4ccc(O)cc4c(=O)c1c23 | 67* | 1 | -67 | 8 | -30 | -4 | 88*
C=CCc1c(O)nc(SCC(=O)c2ccccc2)[nH]c1=O | 46* | 0 | 1 | 0 | -8 | 5 | 57*
CCn1c(N)c(C(N)=O)sc1=S | 27* | 2 | 5 | -1 | -11 | 2 | 12
Cc1[nH]c(SCC(=O)Nc2cc(S(C)(=O)=O)ccc2Cl)nc1Cc1ccccc1 | 26* | 8 | 1 | 5 | -3 | 10 | 9
C=CCn1c(Cc2cccs2)nnc1SCC(=O)Nc1cccc2ccccc12 | 3 | 2 | -1 | -3 | . | 2 | .
COc1cccc(C2=NCCc3cc4c(cc32)OCO4)c1OC | -2 | -2 | 1 | 8 | 0 | -1 | .
COc1cc(-n2c(C)nc3cc(C(=O)N4CCCN(C(C)=O)CC4)ccc32)cc(OC)c1OC | 5 | 3 | 1 | -4 | . | 5 | .
COC(=O)c1ccc(S(=O)(=O)N2CCC(NC(=O)Cc3cccc(C)c3)CC2)cc1 | 3 | 0 | 4 | 2 | . | 3 | .
O=S(NC1CCCCC1)C12CC3CC(CC(C3)C1)C2 (centres undefined) | 100* | -4 | 7 | 0 | -7 | -1 | -2
COC(=O)C1CN(Cc2ccc(OC)cc2)CCS(=O)(=O)N1Cc1ccc(Cl)cc1 (centres undefined) | 3 | -4 | -1 | -3 | . | 8 | .
O=C(CCNc1ccc(Cc2ccncc2)cc1)c1cccc([N+](=O)[O-])c1 | 32* | 2 | -2 | -2 | 14 | 0 | 31*
O=C(NN=Cc1ccccc1C(F)(F)F)c1cc(-c2ccc(Cl)cc2)n[nH]1 | -3 | 2 | -2 | -1 | . | 8 | .
O[C@H](COc1ccc(OC(F)(F)F)cc1)CN1CCC(C(O)(c2ccccc2)c2ccccc2)CC1 | -1 | 6 | -1 | 3 | . | 1 | .
O=C(NC1CCCCC1)C(CCc1ccccc1)n1c(=O)c(-c2ccccc2)nc2ccccc21 (centres undefined) | -1 | -3 | -1 | 1 | -6 | 6 | .
O=C(CSCc1nc2scc(-c3cccs3)c2c(=O)[nH]1)Nc1ccccn1 | 2 | -1 | -2 | 1 | -1 | 7 | .
CCN1/C(=C/C=C/C=C/C=C/c2sc3ccccc3[n+]2CC)Sc2ccccc21 | 53* | 1 | -12 | -5 | 7 | 6 | 23*
CCCC(=O)N1CCC(NS(=O)(=O)c2ccc3c(c2)CCN3C(C)=O)CC1 | 6 | 7 | 0 | 2 | . | 0 | .
COc1ccc(N/C=C2\CCc3ccccc3C2=O)cc1 | 59* | -24 | -14 | 11 | -13 | 0 | 44*
CC(=S)/C=C1\Sc2ccccc2N1C | 39* | -8 | -9 | 2 | -24 | 6 | 17
SMILES | PRMT1 inh | MBD2 inh | UHRF1 MBD2 ctr | LEDGF integ inh | ABHD5-PLIN5 inh | rCAG binder | PRMT1 confirm
COc1ccc(N2CCCC2)c(NC(=O)c2ccc([N+](=O)[O-])o2)c1 | 39* | -6 | -19 | 3 | -8 | 3 | 3
CC(=O)c1cccc(-n2c(CCC(=O)O)ccc2-c2cccs2)c1 | 68* | 4 | -1 | 11 | 20 | 14 | 16
CC(=O)CC[C@@H]1CC[C@]2(CCCN(S(=O)(=O)c3ccccc3)C2)O1 | -3 | -5 | -3 | 1 | . | 0 | .
Cc1ccc(CNC(=O)CCS(=O)(=O)c2cc(Br)cc3c2N(C(=O)C2CC2)CC3)o1 | 48* | -2 | 4 | -2 | 14 | 5 | 3
CC(CCN1CCC(C(O)(c2ccccc2)c2ccccc2)CC1)Oc1cccc(Br)c1 (centres undefined) | 3 | -9 | 0 | -2 | . | 5 | .
CC(=O)c1cccc(NC(=O)CSc2ccc(-c3ccco3)nn2)c1 | 54* | 3 | 7 | 8 | 10 | 26 | 66*
O=C(OCc1cn(Cc2cccc(Cl)c2)nn1)N1CCOCC1 | 4 | 4 | 0 | -3 | . | 1 | .
CCCCCCCCN1C(=O)[C@@H](CC(=O)NCc2ccc(OC)c(OC)c2)C[C@@]2(C(=O)OC)C1=C[C@H](COCc1ccccc1)O[C@@H]2C | -1 | -4 | 2 | 1 | . | 2 | .
CCOc1c(OC(C)=O)ccc(/C=C2\N=C(SCC)SC2=O)c1[N+](=O)[O-] | 27* | -1 | -1 | 2 | -18 | 25 | 7
Cc1cc(C)c(C(=O)COc2cccnc2[N+](=O)[O-])cc1C | 38* | 0 | -8 | 1 | -3 | 3 | 51*
CC(=O)N(c1ccc2oc(=O)sc2c1)S(=O)(=O)c1ccccc1 | 91* | -3 | -5 | -7 | 8 | 25 | 65*
Cc1ccccc1OCC(=O)Nc1ccc(C(N)=O)cc1 | 1 | -5 | 1 | 0 | 7 | 0 | .
Cc1cc(NC(=O)c2ccc3nc(C)sc3c2)no1 | 31* | 4 | 5 | -2 | 10 | -1 | -3
CN(C)C(=O)c1cn(-c2ccccc2)nc1-c1cc2ccccc2o1 | 0 | 1 | 4 | -1 | -4 | -6 | .
C=CCCC1CN(Cc2ccc(OC)cc2)S(=O)(=O)c2c(cccc2N2CCCC2)O1 (centres undefined) | -3 | -4 | -1 | 1 | . | 4 | .
